This excerpt belongs to a sample that is enriched for hits.
Shiga inhibitor: blocks Shiga toxin action in Vero cells; Vero cells, Shiga toxin protein synthesis inhibition reporter; inhibition, % at 38.7 µM; 290,000 compounds, 9.2% hits; AID 2315; in the data active = inhibition mostly above about 28%, no sharp cut-off; inactive = mostly below about 43%; note: 0% is about no effect
CHX counter: affects cycloheximide protein synthesis inhibition readout, counter-screen; cell reporter, cycloheximide protein synthesis inhibition counterscreen; max response, %; 300,000 compounds, 12% hits; in the data active = max response mostly above about 13%, no sharp cut-off; inactive = mostly below about 14%; note: read at 38.3 µM for the half of the compounds with a filed dose; 0% is about no effect
FBPA Giardia inh: inhibitors of Giardia lamblia fructose-1,6-bisphosphate aldolase; A8B2U2; purified Giardia FBPA; Potency, µM (highest dose often 59.6 µM), inactives show at the top dose activity, negative = inhibition, most hits filed as inhibitors; 290,000 compounds, 0.71% hits; AID 2451; note: potency is the fitted concentration of half-maximal effect; % is set by controls: 0 for no effect and ±100 for the full control effect; nearly all actives have a fitted effect of over 55% in size
Target sequence (A8B2U2 whole entry, looked up): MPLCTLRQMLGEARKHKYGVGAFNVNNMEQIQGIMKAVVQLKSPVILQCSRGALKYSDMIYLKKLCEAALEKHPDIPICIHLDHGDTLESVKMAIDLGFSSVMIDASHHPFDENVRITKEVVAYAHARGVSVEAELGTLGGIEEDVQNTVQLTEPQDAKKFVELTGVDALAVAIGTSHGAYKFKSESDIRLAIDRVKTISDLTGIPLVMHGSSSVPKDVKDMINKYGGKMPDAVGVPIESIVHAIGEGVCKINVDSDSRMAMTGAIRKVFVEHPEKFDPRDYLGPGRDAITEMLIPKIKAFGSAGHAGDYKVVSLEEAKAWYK
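Giardia FBPA (40 nM reagent) was preincubated 10 min at RT with compound (up to 57.5 uM final), then substrate plus GAPDH/TPI/NAD/arsenate coupling system with diaphorase/resazurin was added; resorufin fluorescence (525/598 nm) was read after 20 min.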
RE007 growth inh: less growth of the S. pombe RE007 Vpr strain | S. pombe RE007 Vpr strain, BacTiter-Glo ATP luminescence, 24 h | Potency, µM (doses to about 92.2 µM), for inactives: at the highest dose activity change, negative = less growth, most hits filed as inhibitors | 360,000 compounds, 0.21% hits | AID 651644; active = well fitted falling curve with a large enough effect; inconclusive = small, poorly fitted or top-dose-only effect; inactive = no such curve, though single readings can be large or run the other way; note: potency is the fitted concentration of half-maximal effect; % is set by controls: 0 for no effect and ±100 for the full control effect; nearly all actives have a fitted effect of over 50% in size
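Fission yeast RE007 carrying one integrated HIV-1 vpr copy, seeded at OD 0.01 in PMG+AL medium with 23 nL pinned compound. Grown 24 h at 30 degrees; viability read by BacTiter-Glo luminescence after 5 min.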
LmPK inhibitor: LmPK (Leishmania mexicana) enzyme inhibition; Potency, µM (highest dose often 57.5 µM), for inactives: top-dose activity change, negative = inhibition, most hits filed as inhibitors; purified LmPK, Kinase-Glo ATP luminescence, 1 h; Q27686; 290,000 compounds, 0.37% hits; note: potency is the fitted concentration of half-maximal effect; % is set by controls: 0 for no effect and ±100 for the full control effect
Target sequence (Q27686 whole entry, looked up): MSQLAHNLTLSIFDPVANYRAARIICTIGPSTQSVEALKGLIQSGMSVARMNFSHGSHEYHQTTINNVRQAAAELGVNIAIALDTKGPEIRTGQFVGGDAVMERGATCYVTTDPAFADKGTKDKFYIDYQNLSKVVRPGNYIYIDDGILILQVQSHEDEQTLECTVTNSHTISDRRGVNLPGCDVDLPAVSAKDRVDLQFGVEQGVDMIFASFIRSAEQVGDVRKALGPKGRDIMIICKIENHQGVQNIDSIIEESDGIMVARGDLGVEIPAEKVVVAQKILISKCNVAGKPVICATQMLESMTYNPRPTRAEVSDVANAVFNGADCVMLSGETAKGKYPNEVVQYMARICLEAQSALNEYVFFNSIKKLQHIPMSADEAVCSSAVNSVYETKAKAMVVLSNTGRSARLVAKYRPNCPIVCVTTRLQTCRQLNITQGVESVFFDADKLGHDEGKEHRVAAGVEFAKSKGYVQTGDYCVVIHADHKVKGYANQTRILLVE
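ATP generated from ADP (0.1 mM) and PEP (0.5 mM) by 0.1 nM LmPK over 1 h at room temperature (pH 7.2 imidazole buffer) was detected by coupled luciferase luminescence. Values were normalized to uninhibited and no-enzyme wells.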
Tb PYK inh: T. brucei pyruvate kinase inhibition; Q57TT1; AID 624173; Potency, µM (series often up to 76.8 µM), without a hit: top-dose activity, negative = inhibition, usual class: inhibitors; 410,000 compounds, 0.12% hits; TbPYK enzyme, Kinase-Glo Plus ATP luminescence, 45 min; note: potency is the fitted concentration of half-maximal effect; % is set by controls: 0 for no effect and ±100 for the full control effect; nearly all actives have a fitted effect of over 50% in size
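Assay buffer: 50 mM TEA pH 7.2, 100 mM KCl, 10 mM MgCl2, 0.05% BSA, 0.01% Tween-20. Pyruvate kinase from T. brucei plus substrate met compound, then ADP (130 uM final). Luminescence was read post 45 min RT.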
Active calls of the source: *; ? = inconclusive; / = no result shown; [ ] = dose if it differs, or a comment. Unless noted, calls come from the whole dose curve; as a rule, active = well fitted curve in the direction sought with a large enough effect; inconclusive = small, poorly fitted or top-dose-only effect, or another doubt; inactive = no such curve, though single readings can be large; an effect the other way counts as inactive or inconclusive.

SMILES | Shiga inhibitor | CHX counter | FBPA Giardia inh | RE007 growth inh | LmPK inhibitor | Tb PYK inh
COc1ccc(/C=C/C(=O)NC2CCCCCCC2)cc1S(=O)(=O)N1CCOCC1 | 70.1* | 37.2* | -1.2% | 13.8% | 1.6% | -0.2%
CSCc1ccc(C(=O)NC(C)c2cnn(-c3ccccn3)c2C)o1 (configuration not stated) | 48.2* | 23.7* | 11.9% | -7.3% | 4.3% | -8.8%
O=C(Nc1nnc(-c2ccccc2)o1)c1ccc(Cl)cc1 | -3.7 | 9.3 | 24.7% | -27.0% | 4.7% | -3.0%
C=Cc1cnc([N+](=O)[O-])n1C | / | / | / | -21.7% | / | -23.5%
O=C(Nc1ccccc1C(=O)Nc1ccccn1)c1ccc([N+](=O)[O-])cc1 | 11.3 | -3.3 | 0.4% | -20.3% | -2.1% | -2.0%
CCOc1ccc(C(=O)c2oc3ccccc3c2NC(=O)Cc2coc3ccc(CC)cc23)cc1 | / | / | / | / | / | 2.3%
COc1ccc2nc(NC(=O)c3cc(=O)c4ccccc4o3)sc2c1 | / | / | / | / | / | 1.6%
COc1ccccc1/C=C/C(=O)NCCc1ccccn1 | 87.5* | 55.5* | 2.0% | -7.2% | -4.8% | -0.6%
CC1(C)CC(=O)c2sc(NC(=O)C3COc4ccccc4O3)nc2C1 (configuration not stated) | 31.7* | 34.2* | 13.3% | -12.0% | -1.5% | 0.6%
c1ccc(-n2cnc3cc(NCc4cccs4)ccc32)cc1 | 76.6* | 87.5* | -6.7% | -12.1% | -2.0% | -12.8%
COCCn1cnc2cc(C)c(C)cc21 | -9.3 | -1.4 | -1.1% | 16.0% | -1.1% | 2.4%
O=C(/C=C/c1ccc(Cl)cc1)N1CCN(c2c(Cl)cccc2[N+](=O)[O-])CC1 | 20.0 | -4.8 | -2.5% | 7.7% | 5.0% | -9.5%
COc1ccccc1C(=O)Nc1ccccc1C(=O)NCc1ccco1 | 10.6 | 32.3* | / | 5.3% | -3.0% | -4.6%
COc1ccc(C(=O)Cn2nnc(-c3ccccc3NC(=O)C3CC3)n2)cc1 | 52.1 | 18.1* | 4.3% | 10.6% | 3.0% | -0.5%
CS(=O)(=O)NCc1csc(-c2ccccc2)n1 | 29.6 | 9.0 | 4.9% | -11.1% | 2.1% | 0.5%
CNC(=O)c1ccsc1NC(=O)c1ccc2c(c1)CCCC2 | 34.9 | 23.4* | -10.8% | -3.4% | -8.6% | 0.3%
COc1ccc(-c2nnc(SCC(C)C)o2)cc1 | 55.4* | 58.4* | -1.4% | 4.0% | -2.0% | -3.6%
Cc1ccc(-n2ncc3c2CCCC3NC(=O)c2ccoc2)cc1C (configuration not stated) | -2.8 | -2.9 | -9.8% | 28.5% | -8.1% | 3.2%
COc1ccc(-c2cn3nc(N4CCC(C(=O)Nc5cc(Cl)ccc5C)CC4)sc3n2)cc1 | / | / | / | / | / | -3.0%[15.4 µM]
CSc1cccc(NC(=O)CCCn2c(=O)c3cccn3c3cccnc32)c1 | 16.4 | 9.3 | 1.0% | 1.3% | -1.3% | 1.7%
O=C(Oc1ccc(/C=N/NC(=O)c2ccccc2O)cc1)c1ccccc1 | 24.9 | 15.7* | -9.4% | -7.4% | 4.3% | -1.4%
CC(C)(C)S(=O)(=O)c1cnc(-c2ccccn2)nc1N | 24.5 | 7.7 | ? | 16.6% | -0.4% | -0.5%
Cc1c(NC(=O)C(C)OC(=O)/C=C/c2ccc3c(c2)OCO3)c(=O)n(-c2ccccc2)n1C (configuration not stated) | 88.7* | 37.4* | 2.7% | 0.1% | 0.4% | -16.1%
CSc1snnc1-c1ccccc1 | -1.1 | 3.1 | -0.4% | -9.0% | -2.2% | -2.5%
O=C(CN(c1ccccc1F)S(=O)(=O)c1ccccc1)Nc1ccc2c(c1)OCCO2 | 120.2* | 47.6* | / | -15.0% | 1.5% | -3.0%
SMILES | Shiga inhibitor | CHX counter | FBPA Giardia inh | RE007 growth inh | LmPK inhibitor | Tb PYK inh
O=S(=O)(NCC(c1ccco1)S(=O)(=O)c1cccs1)c1ccc(F)c(C(F)(F)F)c1 (configuration not stated) | / | / | / | / | / | -5.2%
O=[N+]([O-])c1ccc(Nc2ccc(F)cc2)nc1 | 31.8* | 15.3* | -1.0% | -10.7% | 2.0% | -5.5%
OC1CCCN(Cc2ccc3c(c2)Cc2ccccc2-3)C1 (configuration not stated) | 45.0 | 16.0* | -0.5% | 4.1% | -5.6% | 1.9%
CC(C)(C)OC(=O)N1CCC(c2c(C(=O)Nc3ccc4c(c3)OCCO4)cnn2-c2ccc(F)cc2F)CC1 | / | / | / | / | / | -5.3%[15.4 µM]
COc1ccc2nc(SCc3ccccc3C)nc(C)c2c1 | 0.0 | 12.1* | 0.1% | 5.0% | 0.8% | -3.6%
COc1ccccc1-c1nn2c(C3COc4ccccc4O3)nnc2s1 (configuration not stated) | 5.7 | 9.8 | 3.3% | 8.1%[3.69 µM] | 2.5% | /
CC(CCOC1=NS(=O)(=O)c2ccccc21)NC(=O)C(=O)Nc1ccccc1 (configuration not stated) | 65.1* | 29.4* | -0.1% | 3.6% | 4.3% | 4.1%
CCOC(=O)N1C/C(=C\c2ccccc2)C(=O)/C(=C/c2ccccc2)C1 | 23.6* | 41.4* | -3.6% | / | 0.9% | 1.9%
CCn1c(SCc2nc3ccccc3s2)nnc1-c1cccs1 | 58.6* | 58.6* | -15.3% | 3.9% | -0.3% | -23.7%
CC(=O)c1ccc(N2CCCC2)c(F)c1 | 81.4* | 17.2* | 4.6% | / | -1.3% | /
CC(=O)Nc1ccc(NC(=O)CSc2nccn2Cc2ccco2)cc1 | 59.5* | 16.9* | / | -8.1% | 0.5% | 9.3%
CCOc1ccc(N(C(=O)c2ccccc2Cl)C2=NC(C)(C)CS2)cc1 | 65.6* | 28.3* | -5.4% | 0.0% | 5.0% | 1.9%
Cc1ccc(-c2nn(-c3ccccc3)cc2CO)o1 | 84.7* | 33.6* | 1.6% | ? | -5.0% | -1.9%
O=C(Nc1ccc(-c2nc3cc(Cl)ccc3o2)cc1)C1CCCO1 (configuration not stated) | 69.6* | 29.7* | 3.2% | -5.3% | -1.6% | -2.4%
O=C1C=C(OCCF)CC(c2cccc([N+](=O)[O-])c2)O1 (configuration not stated) | / | / | / | -0.2% | / | /
Clc1ccccc1OCCSc1nnc(-c2cccs2)o1 | / | / | / | / | / | -2.1%
O=[N+]([O-])c1ccccc1OCCOc1ccccc1[N+](=O)[O-] | 49.7* | 17.7* | 5.3% | 0.5% | -7.2% | -0.9%
Cc1ccn2cc(CNS(=O)(=O)c3cccs3)nc2c1 | 46.0* | 22.7* | -9.3% | -16.9% | 3.0% | 7.9%
COc1ccccc1OCc1ccc(C(=O)N(C)C)o1 | 50.7 | 25.2* | 1.1% | 11.3% | -6.3% | 3.6%
COc1ccccc1CCNC(=O)C(=O)NCC(c1cccnc1)N1CCN(c2ccccc2)CC1 (configuration not stated) | / | / | / | / | / | -0.2%
CCOc1ccc(CCNC(=O)c2cc3sc(CC)cc3n2C)cc1OCC | / | / | / | / | / | 1.7%
Cn1c(=O)c(=O)n(C)c2cc(N3CCCC3)c(NC(=O)c3ccc(C(C)(C)C)cc3)cc21 | / | / | / | / | / | 0.8%
Cc1ccc(C)c(C(=O)Cn2ncc(Cl)c(Cl)c2=O)c1 | -19.9 | 14.5 | 5.5% | 18.5% | -5.9% | 2.0%
COc1ccc(N(CC(=O)NCc2ccc(F)cc2)C(=O)c2snc(C(N)=O)c2N)cc1 | 4.2 | 7.5 | -0.1% | -16.3% | -9.3% | -4.0%
Cn1cnc2cc(NCc3cccs3)ccc21 | 65.5* | 24.1* | 1.3% | -28.1% | -5.8% | 3.2%
CCN(CC)CCN1C(=O)c2oc3ccccc3c(=O)c2C1c1cccc(Br)c1 (configuration not stated) | 25.2 | -2.7 | 9.5% | 2.1% | 2.7% | 4.7%

Source: PubChem (National Center for Advancing Translational Sciences (NCATS))
